This is a sample that favours compounds with a hit; in the whole collection about 4.7% have one here.
VHR inh abs – DUSP3 (human) phosphatase inhibition; recombinant VHR phosphatase, pNPP absorbance; inhibition, % at 13.3 µM; 290,000 tested, 0.52% active; AID 1654; in the data active means inhibition above about 50%
RecA splice inh – Mtb RecA intein splicing inhibition; P9WHJ3; cell-free RecA intein splicing, fluorescence; inhibition, % (test concentration not listed); 290,000 tested, 0.75% active; AID 2221; in the data active means inhibition above about 30%;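 further: 0% = vehicle wells and 100% = reference inhibitor control wells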
Target sequence (P9WHJ3 whole entry, looked up, canonical isoform): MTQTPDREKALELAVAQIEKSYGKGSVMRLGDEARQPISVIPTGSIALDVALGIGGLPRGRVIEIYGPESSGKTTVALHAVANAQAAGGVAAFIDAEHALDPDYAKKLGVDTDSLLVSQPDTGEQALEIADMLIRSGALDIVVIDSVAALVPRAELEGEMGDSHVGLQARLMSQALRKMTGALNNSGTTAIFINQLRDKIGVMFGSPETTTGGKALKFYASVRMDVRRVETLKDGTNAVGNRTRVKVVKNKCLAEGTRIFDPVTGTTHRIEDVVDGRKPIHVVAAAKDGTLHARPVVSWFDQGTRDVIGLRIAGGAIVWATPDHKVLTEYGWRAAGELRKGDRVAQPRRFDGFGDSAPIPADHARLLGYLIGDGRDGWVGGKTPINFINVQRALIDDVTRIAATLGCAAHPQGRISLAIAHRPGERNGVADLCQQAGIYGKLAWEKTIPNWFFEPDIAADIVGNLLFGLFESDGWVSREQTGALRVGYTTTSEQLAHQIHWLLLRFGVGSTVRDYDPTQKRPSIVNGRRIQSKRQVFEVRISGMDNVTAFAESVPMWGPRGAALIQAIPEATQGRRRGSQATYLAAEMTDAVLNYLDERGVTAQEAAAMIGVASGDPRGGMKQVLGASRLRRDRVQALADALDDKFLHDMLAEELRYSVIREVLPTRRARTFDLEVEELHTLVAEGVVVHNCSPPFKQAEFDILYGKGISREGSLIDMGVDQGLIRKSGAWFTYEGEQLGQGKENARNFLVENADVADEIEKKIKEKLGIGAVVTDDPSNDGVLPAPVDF
FBA Mtb inh – inhibitors of M. tuberculosis fructose-bisphosphate aldolase | purified M. tuberculosis FBA, fluorescence read-out | inhibition, % at 1 µM | 360,000 tested, 2.3% active | AID 588726;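 further: 0% = vehicle and 100% = reference inhibitor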
CCHF vOTU inh – blocks the CCHF virus ovarian tumor domain protease; CCHFV vOTU protease, Pep-AMC fluorescence; inhibition, % at 11.5 µM; 370,000 tested, 0.55% active; AID 651958; in the data active means inhibition above about 30%; further: 0% = vehicle wells with enzyme and 100% = no enzyme wells
GDH-TPI counter-1 – inhibits GDH-TPI coupling enzymes, artifact for Mtb FBA screen. GDH-TPI coupled enzyme counterscreen, NADH absorbance. 360,000 tested, 1.2% active. inhibition, % at 4.8 µM; in the data active means inhibition above about 30%;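 further: 0% = DMSO wells and 100% = wells lacking the enzyme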
3CLpro inhibitor – SARS-CoV 3CLpro protease inhibition. recombinant SARS-CoV 3CLpro, quenched FRET peptide cleavage. 290,000 tested, 0.14% active. AID 1706. inhibition, % at 6 µM. P0C6X7; in the data active means inhibition above about 12%
Mtb FBA confirm – Mtb FBA inhibition, confirmed; shares compounds with FBA Mtb inh; purified M. tuberculosis FBA, fluorescence read-out; inhibition, % at 1 µM; 5,600 tested, 78% active;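 further: 0% = vehicle wells and 100% = reference inhibitor wells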
GDH-TPI counter-2 – counter-screen for M. tuberculosis FBA inhibitors: GDH-TPI coupled enzyme inhibition. shares compounds with FBA Mtb inh. GDH-TPI coupled enzyme counterscreen, fluorescence. inhibition, % at 1 µM. 5,600 tested, 81% active. AID 652141; in the data active means inhibition above about 10%
* = called active by the depositor; · = no result given; + = active, no number. Unless noted, no stated cut-off is given here; in the data, active means inhibition above about 27%; inactive means the rest.

SMILES	VHR inh abs	RecA splice inh	FBA Mtb inh	CCHF vOTU inh	GDH-TPI counter-1	3CLpro inhibitor	Mtb FBA confirm	GDH-TPI counter-2
COC(=O)c1cc(C(=O)c2cc(Cl)ccc2O)coc1=N	-3	-3	2	5	4	-5	·	·
O=C(Nc1sc2c(c1C(=O)O)CCCC2)c1ccc(F)cc1	-3	1	-4	6	6	2	·	·
O=C(NCCO)c1cccc(-c2ccc3nncn3c2)c1	·	·	3	25	-7	·	·	·
CCCS(=O)(=O)NC(=O)C1(C)CCN(C(=O)c2ccc(C#N)cc2)C1 (configuration not stated)	·	·	-1	6	-4	·	·	·
NS(=O)(=O)c1cccc(NC(=O)CSc2nc3nc(-c4cccs4)cc(C(F)(F)F)c3c(=O)[nH]2)c1	18	1	33*	-33	22	0	173*	119*
Cc1nc2nc(-c3ccco3)nn2c(C)c1Cl	-5	-3	38*	-17	10	-2	37*	35*
O=C(/C=C/c1ccccc1[N+](=O)[O-])Nc1ccc(S(=O)(=O)Nc2ncccn2)cc1	21	-1	1	9	20	-2	·	·
CCCc1cc(=O)oc2cc(C)cc(OCC(=O)Nc3cccnc3)c12	48	-9	82*	18	11	-5	7	0
O=C(CN1C(=O)c2cccc3cccc(c23)C1=O)N1CCCCCC1	37	-1	33*	-4	27	6	96*	85*
CCN(CC)C(=O)COc1c(-c2ccco2)oc2ccccc2c1=O	5	-5	27*	-30	33*	-3	156*	155*
COc1ccc2oc(C(=O)OCC(=O)N(C)Cc3ccccc3)c(C)c2c1	·	3	31*	-1	2	·	158*	168*
Cc1c(OCC(=O)N2CCC[C@@H]2C(=O)O)ccc2c3c(c(=O)oc12)CCC3	24	19	36*	4	8	0	93*	88*
Cc1c(C)c2ccc(OCC(=O)N[C@@H](Cc3ccccc3)C(=O)O)cc2oc1=O	45	4	77*	-24	12	-2	95*	81*
COc1ccc(CCNC(=O)C(=O)NCC2OCCN2S(=O)(=O)c2ccc(OC)cc2)cc1 (configuration not stated)	25	-7	0	-5	0	0	·	·
COCCCNc1ncnc2c1sc1nc(-c3ccco3)c3c(c12)CC(C)(C)OC3	12	2	39*	-21	39*	-5	98*	94*
NC(=O)c1sc2cc(C(F)(F)F)cnc2c1-c1ccccc1	22	·	1	-7	6	4	·	·
Cc1ccc(NC(=O)CCC(=O)N/N=C/c2ccccc2O)cc1	10	-2	10	-1	12	3	·	·
CCOC(=O)c1c(-c2ccc(Cl)cc2)cn2ccccc12	24	-3	64*	-6	24	0	+	172*
CN1CC=C2C(C#N)=C(N)C(C#N)(C#N)C(c3ccsc3)C2C1 (configuration not stated)	21	-57	30*	-20	8	-9	79*	65*
Cc1c(OCC(=O)NC2CC(C)(C)NC(C)(C)C2)ccc2c1oc(=O)c1ccccc12	53*	-1	63*	-77	18	-8	50*	59*
CC(C)NC(=S)N/N=C/c1ccc(N2CCOCC2)cc1	23	-3	38*	-32	40*	-5	120*	89*
O=C(NC1CCC1)C1CCC(=O)N(Cc2ccc(Cl)cc2)C1 (configuration not stated)	·	·	-2	-6	3	·	·	·
O=C(CSc1nnc(Cc2cccs2)n1-c1ccccc1)Nc1ccccc1-c1ccccc1	·	·	·	4	·	·	·	·
Nc1nnnn1/N=C/c1ccc(O)cc1	11	·	7	10	15	3	·	·
CC1(C(=O)NCc2cccs2)Cc2c(-c3ccc4c(c3)OCO4)ccnc2O1 (configuration not stated)	·	·	61*	9	-1	·	53*	32*
SMILES	VHR inh abs	RecA splice inh	FBA Mtb inh	CCHF vOTU inh	GDH-TPI counter-1	3CLpro inhibitor	Mtb FBA confirm	GDH-TPI counter-2
Cn1cccc1/C=N/NC(=O)c1cccs1	8	-4	0	22	26	-2	·	·
Cc1cccc(NC(=O)COC(=O)c2cccs2)c1C	31	1	-4	-1	-7	6	·	·
COC(=O)c1ccc2nc(-c3ccc(OC)c(OC)c3)c(Cc3ccc(OC)cc3C)n2c1	·	·	3	17	·	·	·	·
O=C(OCC1OC(n2cc(Br)c(=O)[nH]c2=O)C(Br)C1O)c1ccccc1 (configuration not stated)	2	0	0	11	-13	-2	·	·
O=C(NCCNC(=O)c1cc(Cl)ccc1Cl)c1ccccn1	-25	3	3	-5	1	-3	·	·
COc1ccc(C2Nc3ccccc3C(=O)N2Cc2ccccc2)cc1COc1ccccn1 (configuration not stated)	28	5	78*	-90	-8	0	64*	54*
Cc1ccc(N/C(N)=N/c2nc(CSc3ccc(C)cc3)cc(=O)[nH]2)cc1	25	·	5	2	8	-1	·	·
CC(=O)Nc1cccc(NC(=S)Nc2cccc3ccccc23)c1	6	6	3	-16	1	2	·	·
O=C1C2C3C=CC(CC3)C2C(=O)N1c1ccc(Br)cc1[N+](=O)[O-] (configuration not stated)	16	-1	0	-2	-1	2	·	·
CCNC(=O)C1(C)CCN1CCC(=O)c1ccc(C)cc1 (configuration not stated)	·	·	5	-12	11	·	·	·
CCCn1c(=NC(C)=O)c(C#N)cc2c(=O)n3cccc(C)c3nc21	·	·	·	·	·	1	·	·
CCOC(=O)c1n[nH]n2c1nc(=O)c1ccccc12	17	-1	33*	-5	3	-3	116*	108*
COCCCNC(=O)C[C@H]1C[C@H](C(=O)N(C(C)C)C(C)C)[C@@]2(C)c3[nH]c4cc(-c5ccco5)ccc4c3CCN2C1=O	·	·	31*	-24	11	·	128*	104*
CCOc1ccc(-c2cc(C(=O)NCCCN3CCCC3)c3ccccc3n2)cc1	77	1	28*	-34	21	-3	12	16*
